Pf growth 48h – inhibits P. falciparum growth in the first generation, 48 h. 5.9% of 310,000 active. Potency, µM (titrated, usually from 28.7 µM), actives largely listed as inhibitors. P. falciparum luciferase growth in erythrocytes, 48 h
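Firefly luciferase activity from engineered P. falciparum reports growth; inhibitors lower the luminescent signal. Cultures contained 2% hematocrit erythrocytes at 0.1% final parasitemia.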
Shiga inhibitor – blocks Shiga toxin action in Vero cells; 9.2% of 290,000 active; inhibition, % at 38.7 µM; Vero cells, Shiga toxin protein synthesis inhibition reporter; in the data active = inhibition mostly above about 28%, no sharp cut-off; inactive = mostly below about 43%
CHX counter – affects cycloheximide protein synthesis inhibition readout, counter-screen; cell reporter, cycloheximide protein synthesis inhibition counterscreen; max response, %; 12% of 300,000 active; in the data active = max response mostly above about 13%, no sharp cut-off; inactive = mostly below about 14%; also: read at 38.3 µM for the half of the compounds with a filed dose
Pf growth 96h – P. falciparum growth inhibition at 96 hour, primary screen for plastid delayed-death inhibitors. 6.9% of 320,000 active. Potency, µM (series often up to 28.7 µM), hits mostly inhibitors. P. falciparum luciferase reporter growth, 96 h. AID 504834
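Two-generation exposure (96 h) targets delayed-death phenotype. Reporter parasites carrying integrated firefly luciferase, in red cells at 2% hematocrit and 0.05% parasitemia final, kept at 37 C, 5% CO2; luminescence loss indicates inhibition.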
Of the large screens only hits and unclear results are named; the others gave an inactive call. Compounds with a hit are over-represented: about 21% of the library has one in this group of screens. Unless noted, calls follow the shape of the dose curve; as a rule, active = well fitted inhibition curve with a large enough effect; inconclusive = small, poorly fitted or top-dose-only effect, or another doubt; inactive = no such curve, though single readings can be large or run the other way.

CCOC(=O)c1c(CS(=O)(=O)c2ccccc2)n(C)c2cc(Br)c(O)c(CN(C)C)c12	Pf growth 48h 9.3µM
COc1ccc(CCNC(=O)CN(c2cc(C)cc(C)c2)S(=O)(=O)c2c(C)noc2C)cc1OC	Pf growth 48h inconclusive
Cc1cc(OC(=O)c2ccccc2Br)c([N+](=O)[O-])c(=O)[nH]1	none
CC1Oc2ccccc2N(CC(=O)NCCN2CCOCC2)C1=O (stereo not drawn)	none
Cc1ccc(-c2nc(C(=O)NCC3CCCO3)cc3c2[nH]c2ccccc23)cc1 (stereo not drawn)	Pf growth 48h 7.4µM, Pf growth 96h inconclusive
CCC(CO)NCc1ccc(OCC(=O)Nc2cccc(C(F)(F)F)c2)c(OC)c1 (stereo not drawn)	none
COc1ccc(CCNC(=O)/C=C/c2ccc(S(=O)(=O)N3CCOCC3)cc2)cc1	Pf growth 96h inconclusive (no result: Shiga inhibitor, CHX counter)
CN=C1S/C(=C\c2cc(C)n(-c3ccccc3F)c2C)C(=O)N1C	Shiga inhibitor 95.7, CHX counter 43.7
FCCCOc1ccc(-c2nccc(-c3ccc(Br)cc3)n2)cc1	none
N#CC1=C(N)N(c2ncn[nH]2)C2=C(C(=O)CCC2)C1c1ccc(F)cc1 (stereo not drawn)	none
CCCCNC(=O)c1ccc(NC(=O)C2CCCO2)cc1 (stereo not drawn)	CHX counter 11
COc1cccc(OCc2cc(C(=O)NC(C)c3cnn(C)c3C)no2)c1 (stereo not drawn)	Shiga inhibitor 59.4, CHX counter 26.9, Pf growth 96h inconclusive
CC(=O)Nc1ccccc1C(=O)OCC(=O)c1ccc2c(c1)OCCO2	Shiga inhibitor 98, CHX counter 32
Cc1ccc(S(=O)(=O)N2CCC(C(=O)Nc3ccccc3N3CCCCC3)CC2)cc1	Pf growth 48h 7.4µM
COc1ccc(/C=C/C(=O)c2ccc([N+](=O)[O-])o2)cc1	Pf growth 48h inconclusive (no result: Shiga inhibitor, CHX counter)
O=C1NC(=Nc2cccc([N+](=O)[O-])c2)SC1(CO)CO	none
COc1ccc(C2=NOC(Cn3nc(C(=O)NCc4ccc(C)cc4)cc3-c3ccccc3)C2)cc1 (stereo not drawn)	Pf growth 48h 10µM, Pf growth 96h 10µM (no result: Shiga inhibitor, CHX counter)
c1ccc(-c2cnnc(SCc3cn4cccnc4n3)n2)cc1	Pf growth 48h 10µM, Pf growth 96h 9.3µM
Cc1ccc(N(CC(=O)N/N=C/c2ccc(OC3CSC3)cc2)S(=O)(=O)c2ccccc2)c(C)c1	Pf growth 48h inconclusive, Pf growth 96h 11.7µM
COc1ccc(S(=O)(=O)N2CCCCCC2)cc1NC(=O)CN1C(=O)NC(C)(c2ccccc2)C1=O (stereo not drawn)	Pf growth 48h 9.3µM, Pf growth 96h 4.1µM (no result: Shiga inhibitor, CHX counter)
O=C(CCCn1c(=S)[nH]c2cc3c(cc2c1=O)OCO3)N1CCN(c2ccccc2)CC1	Pf growth 96h 13.1µM
CCC(C(=O)c1ccccc1)N(C(=O)c1ccccc1Cl)N1C(=O)C2C3C=CC(C3)C2C1=O (stereo not drawn)	Pf growth 48h inconclusive, Pf growth 96h 10µM
CC12CCC=CC1C(c1cccc([N+](=O)[O-])c1)N(Cc1ccccc1)C2=O (stereo not drawn)	none (no result: Pf growth 48h, Pf growth 96h)
Cc1ccc(Cl)c(NC(=O)COC(=O)c2nn(C)c(=O)c3ccccc23)c1Cl	none (no result: Shiga inhibitor, CHX counter)
C/C(CC(=O)Nc1ccc(F)cc1)=N\NC(=O)Cc1csc(N)n1	none
Cn1cc(Br)c(C(=O)Nc2sc3c(c2C(N)=O)CCCC3)n1	Shiga inhibitor 66, CHX counter 35, Pf growth 96h 4.1µM
O=C(Cc1ccc2ccccc2c1)Nc1ccccc1Br	Pf growth 48h inconclusive, Pf growth 96h 3.3µM
Clc1cccc(OCc2nnc(-c3ccccc3Br)o2)c1	Pf growth 48h inconclusive, Shiga inhibitor 86.4, CHX counter 38.4, Pf growth 96h inconclusive
CC(C)C(NC(=O)OCc1ccccc1)C(=O)N1CCOCCOCCOCC1 (stereo not drawn)	none
COc1ccc(S(=O)(=O)N2CCNC(=O)CC2)cc1	none
COc1cccc(OC)c1C(=O)Oc1ccc2c(c1)O/C(=C\c1ccncc1)C2=O	Pf growth 48h inconclusive
Cc1ccccc1OCCCCn1cnc2ccccc21	CHX counter 16 (no result: Pf growth 48h)
COc1ccc(C(=O)Nc2ccc(C(F)(F)F)n(C)c2=O)cc1	Shiga inhibitor 58.0, CHX counter 18.8
O=C(CSc1nc(=O)n(Cc2ccccn2)c2c1CCC2)Nc1ccc(F)cc1F	Pf growth 48h inconclusive (no result: Shiga inhibitor, CHX counter)
CCN(CC)S(=O)(=O)c1ccc(/C=C/C(=O)OCC(=O)NNC(=O)c2ccc(OC)cc2)cc1	none (no result: Shiga inhibitor, CHX counter)
CCn1c(-c2cccnc2Cl)nc2ccccc21	none
CCC1(C)Cc2c(sc3nc(SCC(=O)O)[nH]c(=O)c23)CO1 (stereo not drawn)	Pf growth 96h 8.28µM
Cc1sc2ncnc(NCC(c3ccco3)N3CCCC3)c2c1C (stereo not drawn)	Pf growth 48h 10µM, Pf growth 96h 8.3µM
